Pf Dd2 inh: qHTS Primary assay for Inhibitors of Plasmodium falciparum Dd2 growth in vitro; P. falciparum Dd2 growth, SYBR Green, 72 h; hit rate 4.3% among 120,000; Potency, µM (top dose mostly 28.9 µM), actives largely listed as inhibitors; active = well fitted inhibition curve with a large enough effect; note: nearly all actives have a fitted effect of over 65% in size
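Infected erythrocytes (Dd2, 0.3% parasitemia, 2.5% hematocrit final) are added to compound in RPMI-1640/Albumax II medium, grown 72 h at 37C in low oxygen, then lysed with saponin/Triton-X containing SYBR Green and read by fluorescence.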
Of the large screens only hits and unclear results are named; the others gave an inactive call. Only a selection was taken, and hits are over-represented in it overall.

CCCCCN1C(C(=O)c2ccccc2)=C(OC(=O)CC)c2ccccc2S1(=O)=O	Pf Dd2 inh 3.2µM
COc1ccc(C(N)CC(=O)N2CCC3(CC2)CN(C)C(=O)O3)cc1OC (stereo not given)	none
O=C(CCCCCn1c(=O)[nH]c2ccccc2c1=O)NCc1ccc(Cl)cc1	none
COc1ccccc1N1CCN(C(=O)C2N(C(C)C)C(=O)C23CCCC3)CC1 (stereo not given)	none
CN(CCCNC(=O)c1cc2c(=O)n(C)c3ccccc3c2s1)Cc1ccccc1	Pf Dd2 inh 10µM
COc1ccc(CNC(=O)C[C@@H]2C[C@H]3O[C@H](CNC(=O)NCc4ccccc4)[C@@H](O)[C@H]3O2)cc1	none
COC(=O)[C@@H](C)NC(=O)[C@H]1CN(S(=O)(=O)c2ccccc2)CCN1S(=O)(=O)c1ccccc1	none
CCC1CN(C(=O)c2cnn(C)c2)CCC(=O)N1Cc1ccccc1 (stereo not given)	none
O=C(NCc1ccccn1)C1CCN(Cc2cc3n(n2)CCNC3)CC1	none
Cc1nnsc1C(=O)N[C@H]1CCN(C(=O)COCC(=O)O)[C@H](C(=O)N[C@H](Cc2ccccc2)C(N)=O)C1	none
CC1=C[C@@H](CNC2CCOCC2)[C@H](C(C)C)C[C@H]1Cc1nc2ccc(Cl)cc2[nH]1	Pf Dd2 inh 7.08µM
COCC(=O)NCC(=O)N1CCCCCNC(=O)CC1c1ccccc1 (stereo not given)	none
COc1cc(NC(=O)Cn2c(-c3cnccn3)nc(C)c(C)c2=O)cc(OC)c1	none
CCn1ncnc1C(C)NC(=O)c1coc(COc2ccc3c(c2)OCO3)n1 (stereo not given)	none
COc1ccc(-c2noc(C(=O)O)c2[C@@H](C)NC(=O)C2CCCC2)cc1	none
O=C(NCCn1ccn2nc(-c3ccc(F)cc3)cc2c1=O)c1ccc2c(c1)OCO2	none
CC(C)Cc1cc(C[C@@H]2C[C@H](NC(=O)C3CCC3)C2(C)C)no1	none
O=C(c1ccoc1)N1CCC2(CC1)CC(N(C(=O)c1ccccc1)C1CC1)CCO2 (stereo not given)	none
O=C(Nc1ccc(C(F)(F)F)cc1)c1cc(S(=O)(=O)NC2CCCCCC2)ccc1F	Pf Dd2 inh 5.6µM
COCC1CN(C(C)=O)CC12CCN(S(=O)(=O)c1cc(C)ccc1C)CC2 (stereo not given)	none
O=c1[nH]c2ccccc2n1C1CCN(c2nccc(-c3cccnc3)n2)CC1	Pf Dd2 inh 11µM
O=C(CCc1nc2ccccc2[nH]1)N1CCN(C(=O)N2CC3CC(C2)[C@H]2CCCC(=O)N2C3)CC1 (stereo not given in full)	none
COc1ccccc1CN1CC(c2noc(-c3cc(C)cc(C)c3)n2)CC1=O (stereo not given)	none
CCc1ccccc1Nc1cc(C(=O)NCCCN(C)C2CCCCC2)c2ccccc2n1	none
CC(=O)N1C[C@@H](C(=O)N2CCN(c3ccccn3)CC2)[C@H](c2nc(C)no2)C1	none
CC(C)(C)CC(=O)NC1CCN(c2cnn(Cc3ccccc3)c(=O)c2)CC1	none
CCNC(=O)[C@@H]1C[C@H](n2cc(CN(C)C(=O)c3cccc(C)c3C)nn2)CN1	none
O=C(NCCOc1ccccc1)c1nc2c(o1)CCN(Cc1cccc(F)c1)CC2	none
Cc1noc(C)c1-c1cc(-c2cccc(N3CCOCC3)c2)cn2cncc12	Pf Dd2 inh 6.31µM
COc1ccc(NC(=O)c2sc3nc(C(F)(F)F)cc(C)c3c2N)cc1OC	none
CC(C)(C)CC(=O)Nc1nc2c(s1)C[C@@H]1[C@](C)(CO)[C@H](O)CC[C@@]1(C)[C@@H]2CC(=O)NCc1ccco1	none
O=C1NC(=NC2CCCCC2)C2(CCCN(Cc3ccc(F)cc3)C2)N1c1cc(F)cc(F)c1 (stereo not given)	Pf Dd2 inh 7.9µM
Cc1cnc(-c2cccnc2)n1CC1CCN(CC2CC2)CC1	none
CCOC(=O)c1cccc(NC(=O)CCc2nc3cccnc3n2-c2ccccc2)c1	none
Cc1nnc([C@@H]2CC(F)(F)CN2C(=O)c2ccc3ncccc3c2)o1	none
Cc1ccc(-c2c(C(=O)N3CCN(c4cccc(C)c4)C(C)C3)oc(=O)c3ccccc23)cc1 (stereo not given)	Pf Dd2 inh 4.5µM
COc1ccc(-c2nn(C)c3sc(C(=O)Nc4cccc(F)c4)cc23)cc1OC	Pf Dd2 inh 2.5µM
N[C@H](C(=O)N1CCC2(CC1)Nc1ccccc1NC2=O)c1ccccc1	none
CCN(C1CCOCC1)C1CN(C(=O)c2cccs2)C1	none
Cc1ccccc1N(C)C1CN(Cc2cccnc2)C1	Pf Dd2 inh 13µM
Cc1nn2c(NCCc3ncc[nH]3)cc(-c3ccccc3)nc2c1C	none
CCCNC(=O)C(NC(=O)c1cccs1)C1CCN(C(=O)c2ccco2)CC1 (stereo not given)	none
Cc1ccc(CCNC(=O)c2cc3c(N4CCCC4)nc(C)cn3n2)cc1	none
COCCNC(=O)C1(C)CN(C)Cc2ccc(Nc3cccc(OC)c3)nc21 (stereo not given)	none
COC(C)(C)C(=O)N1CCc2onc(-c3ccc4c(c3)OCO4)c2C1	none
CCOc1ccc(-c2cc3c(=O)n(CCNC(=O)c4ccc(Cl)cc4)ccn3n2)cc1	none
Cc1ccc(S(=O)(=O)NC[C@H]2OC[C@@H](NCc3ccc(S(C)(=O)=O)cc3)[C@@H]2O)cc1	none
CCN1C(=O)CCN(C(=O)NCc2ccc(C)cc2)CC12CCOCC2	none
Cc1ccc(NC(=O)N2CCc3c(c4ccccc4n3C)C2)cc1C	none
COc1cccc(OCCCCn2c(-c3ccc(Cl)cc3)nc3ccccc3c2=O)c1	Pf Dd2 inh 10µM
CC(=O)c1ccc(NC(=O)c2sc3nc4c(cc3c2N)N2CCC4CC2)cc1	none
Cn1cc([C@@H](NC(=O)CCn2nnc3ccccc32)C2CC(O)C2)cn1 (stereo not given in full)	none
Cc1ccccc1CNC(=O)c1nnn2c1COC(c1ccc(Cl)cc1)C2 (stereo not given)	none
CC(C)C(=O)N1Cc2ccccc2CC2(CCCN(CC3CCOCC3)C2)C1 (stereo not given)	Pf Dd2 inh 7.1µM
C[C@]1(CO)[C@H]2Cc3sc(-c4ccccc4)nc3[C@@H](CC(=O)N3CCOCC3)[C@]2(C)CC[C@H]1O	none
CC(=O)Nc1cccc(-c2cc3c(ccn3C)c(C(=O)NCCc3cnc[nH]3)n2)c1	Pf Dd2 inh 5µM
Clc1ccc(Nc2ncc(-c3cccnc3)c3c2OCC3)cc1	Pf Dd2 inh 10µM
CNCCN1C(=O)CC[C@H]2CN(C(=O)c3ccc(C(C)C)[nH]c3=O)CC[C@H]21	none
CCCN(CCC)C(=O)C1CCCN(c2ncnc3onc(-c4ccc(F)cc4)c23)C1 (stereo not given)	none
CCOC(=O)N1CCC(NC(=O)c2cnn(-c3ccc(F)cc3F)c2C2CCN(C(=O)OC(C)(C)C)CC2)CC1	Pf Dd2 inh 3.5µM
COCCNC(=O)C(NC(=O)c1cccc(OC)c1)C1CCN(C(=O)COC)CC1 (stereo not given)	none
Cc1nc2ccc(C(=O)NCc3cccnc3Oc3ccccc3C)cc2[nH]1	none
COc1ccc2c(c1)OCC(CNC(=O)c1ccc(-c3nnn(C)n3)cc1)C2 (stereo not given)	none
CC(C)(O)C#Cc1ccc(CN2CCCC(CCC(=O)Nc3ccccc3F)C2)s1 (stereo not given)	none
COc1cccc(CNC(=O)CC2CCOCC2)c1OC	none
O=C1CCN(Cc2cccnc2)CCCC(C(=O)NCCCn2cccn2)CCN1 (stereo not given)	none
COc1ccc2[nH]c(C[C@@H]3C[C@@H](C(C)C)[C@H](CNC4CCN(C(C)=O)CC4)C=C3C)nc2n1	none
CCN(CC)C(=O)Cc1cccn1-c1ccc(Cl)cc1	none

Screening results deposited in PubChem by National Center for Advancing Translational Sciences (NCATS).
